# Shiga toxin inh – blocks Shiga toxin action in Vero cells; inhibition, % at 38.7 µM; Vero cells, Shiga toxin protein synthesis inhibition reporter; 9.2% of 290,000 active; in the data active = inhibition mostly above about 28%, no sharp cut-off; inactive = mostly below about 43%; also: 0% is about no effect
# SARS PLP yeast – SARS-CoV PLP inhibition in yeast; S. cerevisiae expressing SARS-CoV PLpro, growth rescue; AID 485353; 0.19% of 330,000 active; Potency, µM (top dose mostly 32.9 µM), for inactives: at the highest dose activity, positive = growth rescue, hits mostly activators; calls by dose curve; also: potency is read from the fitted curve at half-maximal effect; 0% is about no effect; nearly all actives have a fitted effect of over 55% in size
# Cycloheximide cs – counter-screen for Shiga toxin inhibitors: cycloheximide protein synthesis inhibition | cell reporter, cycloheximide protein synthesis inhibition counterscreen | max response, % | 12% of 300,000 active | AID 2314; in the data active = max response mostly above about 13%, no sharp cut-off; inactive = mostly below about 14%; also: read at 38.3 µM for the half of the compounds with a filed dose; 0% is about no effect
# AmpC inh no detg – AmpC beta-lactamase inhibition without detergent | AmpC nitrocefin hydrolysis, absorbance 480 nm, 0.0001% Triton | P00811 | Potency, µM (titrated, usually from 57.1 µM), inactives show top-dose activity change, negative = inhibition, actives largely listed as inhibitors | 0.52% of 330,000 active | AID 485341;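 also: potency is read from the fitted curve at half-maximal effect; plate controls were no compound for no effect and no enzyme for full effect; nearly all actives have a fitted effect of over 20% in size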
# Target sequence (P00811 whole entry, looked up): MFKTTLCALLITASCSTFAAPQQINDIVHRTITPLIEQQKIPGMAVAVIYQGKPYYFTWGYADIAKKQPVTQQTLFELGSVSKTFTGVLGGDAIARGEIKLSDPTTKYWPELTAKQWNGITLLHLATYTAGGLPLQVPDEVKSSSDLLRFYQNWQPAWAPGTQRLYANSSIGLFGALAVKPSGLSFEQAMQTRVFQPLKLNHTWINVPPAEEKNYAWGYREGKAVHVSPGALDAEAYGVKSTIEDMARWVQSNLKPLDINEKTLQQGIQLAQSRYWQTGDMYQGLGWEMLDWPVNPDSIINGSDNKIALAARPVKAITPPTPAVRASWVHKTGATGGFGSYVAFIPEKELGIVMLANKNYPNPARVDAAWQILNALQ
#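 AmpC (5.3 nM in the dispensed reagent) in 20 mM phosphate pH 7.0 with 0.01% (detergent screen) or 0.0001% Triton X-100 was preincubated with compounds for 15 min at room temperature. Nitrocefin was then added from an 800 uM solution, and hydrolysis was followed at 480 nm.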
# AMA1-RON2 inh – AMA1-RON2 (P. falciparum) interaction inhibition; AlphaScreen AMA1-biotinylated RON2 peptide binding; Potency, µM (titrated, usually from 58.2 µM), for inactives: at the top dose activity change, negative = inhibition, usual class: inhibitors; 0.2% of 360,000 active; AID 720542;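 also: potency is read from the fitted curve at half-maximal effect; 0% = vehicle wells and -100% = peptide control; nearly all actives have a fitted effect of over 45% in size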
#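 AMA1 (3D7) with his tag at 25 nM final met compounds first, then biotinylated RON2 peptide at 25 nM; detection used donor plus acceptor beads, 10 µg/mL apiece, read by AlphaScreen after 30 min at room temperature.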
# AmpC detergent – blocks E. coli AmpC beta-lactamase in detergent assay; AID 485294; 0.041% of 370,000 active; AmpC hydrolysis of nitrocefin, absorbance 480 nm, 0.01% Triton; Potency, µM (titrated, usually from 114 µM), for inactives: at the highest dose activity change, negative = inhibition, most hits filed as inhibitors;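 also: potency is read from the fitted curve at half-maximal effect; 0% = no-compound wells and -100% = no-enzyme wells; nearly all actives have a fitted effect of over 25% in size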
#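 20 mM phosphate pH 7.0 + 0.01% (detergent screen) or 0.0001% Triton X-100; 5.3 nM AmpC reagent; cpd preinc 15 min RT; nitrocefin (800 uM stock) to start; A480 q20 s × 4 min; Activity was normalised to no-enzyme and no-compound control wells.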
# The depositor's hits bear a star; ? = inconclusive; · = no result given; + = active, no number; [ ] = remark or other dose. Shown is part of a subset that was picked to be rich in hits. Unless noted, calls follow the shape of the dose curve; as a rule, active = well fitted curve in the direction sought with a large enough effect; inconclusive = small, poorly fitted or top-dose-only effect, or another doubt; inactive = no such curve, though single readings can be large; an effect the other way counts as inactive or inconclusive.
SMILES,Shiga toxin inh,SARS PLP yeast,Cycloheximide cs,AmpC inh no detg,AMA1-RON2 inh,AmpC detergent
Cc1ccc(NC(=S)c2nc3ccccc3[nH]2)cc1,66*,-15%,72*,-41%,-3%,2%
CC(C)(C)C(=O)Nc1nc(-c2ccccc2)ns1,84*,-32%,58*,-46%,-4%,-6%
N#C/C(=C\c1ccc(OC(=O)c2cccs2)cc1)c1nc2ccccc2[nH]1,145*,-3%,58*,-32%,13%,9%
COc1ccc(-c2nnc(SCCc3ccccc3)n2N)cc1,24*,-3%,16,-27%,-2%,-2%
CCOc1ccc2oc(C(=O)OCC(=O)N3C(C)CCCC3C)c(C)c2c1 (stereo not given),·,2%,·,93%,-1%,4%
Cc1cccc(NC(=O)NCc2ccc3c(c2)OCO3)c1,79*,-4%,39*,-18%,·,5%
O=C(/C=C/Nc1ccc([N+](=O)[O-])cc1Br)c1cccc2ccccc12,42,4%,20*,?,-2%,-11%
CCN(CC)S(=O)(=O)c1ccc(C(=O)NC2=NCCS2)cc1,-4,-3%,-4,-6%,23%,0%
CCOC(=O)/C(=C/Nc1ccccc1)[N+](=O)[O-],-6,-3%,-3,-24%,-5%,?
COC(=O)CCC(=O)OC1(C)C(=O)C=C2C=C(C3CC3)N(CCc3ccccn3)C=C2C1=O (stereo not given),-7,-2%,-3,35%,-2%,-8%
Cc1cccc(C)c1-n1ncc(C(=O)Nc2ccc3c(c2)OCO3)c1C1CCN(C(=O)OC(C)(C)C)CC1,·,·,·,·,·,0%
CNC(=O)CSc1nccn1Cc1ccc(Cl)cc1,-4,-9%,-4,-6%,5%,?
CC(C)(C)C(=O)Nc1ccc(-c2nc3ccccc3s2)cc1,·,·,·,·,·,1%
Cc1ccc2nc(NC(=O)Cn3nc(C)c([N+](=O)[O-])c3C)sc2c1,-8,-11%,-2,-30%,-12%,7%
CSc1nc(N)c(C#N)c(-c2ccc(Cl)cc2)c1C#N,-8,1%,-2,-36%,-1%,?
Cn1c(=O)cc(OCCCC(=O)N2CCC3(CC2)OCCO3)c2ccccc21,-12,1%,1,43%,-1%,4%
CCOC(=O)Cn1nnc(-c2ccc(SC)cc2)n1,67*,1%,47*,-10%,2%,?
C=CCN=c1scc(C)n1/N=C/c1ccc(O)c(O)c1,65*,0%,37*,-29%[11.4 µM],-4%,-13%
COc1ccc(N(CC(=O)NCCc2ccc(S(N)(=O)=O)cc2)S(=O)(=O)c2c(C)noc2C)cc1,3,-1%,1,-3%,10%,3%
CC(Cc1ccco1)NC(=O)c1ccc(C(F)(F)F)cc1 (stereo not given),+,-1%,43*,-14%,-12%,0%
COC(=O)Nc1nnc(/C=C/c2ccc(OC)cc2)s1,96*,-27%,58*,-20%,7%,-2%
Cc1ccc(/C=C2\SC(=O)N(CCC(=O)N3CCN(C)CC3)C2=O)cc1,45*,3%,27*,45%,-6%,-9%
OC[C@@H]1CN(Cc2ccc(Cl)cc2)C[C@H](n2cnc3c(N4CCOCC4)ncnc32)O1,·,·,·,·,-9%,·
O=C(Nc1ccc2c(c1)oc1ccccc12)c1ccc2c(c1)OCO2,73,-2%,45*,-26%,-4%,-2%
CC#CCCCC(=O)Nc1ccccc1C(=O)O,83*,0%,28*,-20%,-11%,4%
CSc1ccc(CN2CCN(CCC(C)C)C(CCO)C2)cc1 (stereo not given),-2,2%,-2,-10%,-1%,-12%
Fc1ccc(OCc2nc(-c3cccs3)no2)cc1,110*,-1%,41*,-22%,19%,10%
CC(=O)c1sc(-c2ccccc2)cc1N,35,-2%,14,-12%,-28%,0%
Cn1c(CNC(=O)c2ccccc2F)nnc1SCC(=O)Nc1nnc(C2CC2)s1,4,-2%,-8,-3%,7%,5%
N#Cc1cc2c(nc1SC1CC(=O)N(c3ccccc3)C1=O)CCC2 (stereo not given),115*,3%,83*,-17%,11%,?

# Bioassay records: PubChem, National Center for Advancing Translational Sciences (NCATS)
